PubChem BioAssay AID2551 (National Center for Advancing Translational Sciences (NCATS), 2010)
Hit rate of the full screen: of about 310,000 compounds, about 17,000 (5.5%) were called active. About 11% were inconclusive and are not listed. This is one part of a sample in which actives are shown more often than they occur. Calls follow the shape of the dose curve; as a rule, active = well fitted inhibition curve with a large enough effect; inconclusive = small, poorly fitted or top-dose-only effect, or effect the other way; inactive = no such curve, though single readings can be large or run the other way.

Target: Nuclear receptor ROR-gamma (Mus musculus) (UniProt P51450)
Sequence (P51450 whole entry, looked up): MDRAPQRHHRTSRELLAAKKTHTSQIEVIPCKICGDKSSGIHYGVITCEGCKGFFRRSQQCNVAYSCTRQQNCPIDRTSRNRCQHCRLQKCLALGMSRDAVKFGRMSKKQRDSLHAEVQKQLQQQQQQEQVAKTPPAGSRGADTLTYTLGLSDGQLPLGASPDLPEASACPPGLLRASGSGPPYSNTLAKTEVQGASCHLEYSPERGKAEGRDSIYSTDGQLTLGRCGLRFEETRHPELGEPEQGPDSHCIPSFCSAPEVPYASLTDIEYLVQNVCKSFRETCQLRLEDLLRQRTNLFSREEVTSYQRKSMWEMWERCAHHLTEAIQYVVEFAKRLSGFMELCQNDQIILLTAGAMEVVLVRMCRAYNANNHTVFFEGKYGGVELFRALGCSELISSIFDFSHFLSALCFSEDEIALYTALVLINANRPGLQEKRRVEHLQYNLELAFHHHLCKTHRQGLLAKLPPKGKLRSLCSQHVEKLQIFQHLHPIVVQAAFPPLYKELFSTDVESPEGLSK
Assay: qHTS for inhibitors of ROR gamma transcriptional activity; also: nearly all actives have a fitted effect of over 60% in size
Conditions: Drosophila S2 Gal4-RORgamma UAS-luciferase reporter, 20 h; series mostly up to 53.6 µM; activity change, negative = inhibition: at the top concentration
Summary of the method: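 Read-out: Photinus luciferase luminescence; inhibitors lower reporter signal. Insect Schneider cells with Gal4-ROR gamma fusion under metallothionein promoter, UAS reporter; 700 uM final copper sulfate induction, 20 hr, ambient temperature.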
% is scaled to controls: 0 for no effect and ±100 for the full control effect; potency is read from the fitted curve at half-maximal effect.

Activity change, negative = inhibition, inactive:
COc1ccc(CNS(=O)(=O)c2cc(-c3cc(C)no3)ccc2C(C)C)cc1 31.8%
Cc1ccc2sc(N(CCN(C)C)C(=O)/C=C/c3cccs3)nc2c1C -30.6%
COc1ccc(-c2nc3ccccc3c(=O)n2CCc2ccc(O)cc2)cc1 15.1%
CCCOc1cccc(C(=O)Nc2ccccc2C(=O)N2CCN(C)CC2)c1 -0.522%
CC(=O)Oc1ccc(-c2cccc(C(=O)N3CCCCC3)c2)cc1 25.1%
Cc1ccc(C)c2[nH]c(=O)c(CN(Cc3cccnc3)C(=S)NCc3ccco3)cc12 30.7%
CCn1c2ccccc2c2cc(NC(=O)CNC)ccc21 -24.9%
Cc1ccc(C)c(OCc2cc(C(=O)N3CCN(c4cnccn4)CC3)no2)c1 15.6%
O=C(O)CCCCCCCCc1cn(CN2C(=O)c3ccccc3C2=O)nn1 -39.7%
COc1cc(OC)cc(C(=O)Nc2nnc(SCC(=O)NCC3CCCO3)s2)c1 (stereo not drawn) 4%
CCCCn1c(CCCNC(=O)CC)nc2ccccc21 -14.6%
O=C(CCS(=O)(=O)c1ccccc1)NC1CCCC1 3.1%
COc1cccc(OCc2nnc3n2N=C(c2ccccc2)C(CC(=O)O)S3)c1 (stereo not drawn) -7.78%
Cc1cc(C)c2nc(N3CCC(C(=O)NCCN4CCOCC4)CC3)sc2c1 7.01%
CCn1cc(CCC(=O)NCc2ccc(F)cc2)c2ccccc21 -1.55%
CC1CC(C)CN(C(=O)CCNC(=O)Cn2cnc3ccccc3c2=O)C1 (stereo not drawn) 19%
O=C(NCc1ccccn1)[C@]1(C(F)(F)F)C[C@H](CCc2ccccc2)CCCO1 4.22%
Cc1noc(C)c1C(=O)N1CCOCC1 2.89%
O=C(CNC(=O)c1cccnc1)N/N=C/c1cc(Br)c(O)c(Br)c1 -21.6%
COc1ccc(/C=C2\SC(=O)N(CCC(=O)NC3CCS(=O)(=O)C3)C2=O)cc1 (stereo not drawn) -44.2%
COc1ccc(CNC(=O)COc2cccnc2[N+](=O)[O-])cc1 22.2%
Cc1snc(SCc2c(F)cccc2Cl)c1C#N 15.7%
COc1ccc(NS(=O)(=O)c2cccc3nsnc23)cc1Cl 20.8%
C/C(=N\OCC(=O)O)c1ccc(Cl)cc1 2.12%
Cc1cccc(-c2nnc(SCC(=O)O)n2Cc2ccccc2)c1 4.58%
Cc1ccc(NC(=O)CCN2C(=O)c3ccccc3C2=O)cc1C 2.87%
Cc1ccc(-n2ncc3c2CC(C)(C)CC3NC(=O)CCc2cnn(C)c2)cc1 (stereo not drawn) -2.94%
COc1ccccc1CNC(=O)c1ccc(N(C)S(=O)(=O)c2ccc(C)cc2)cc1 2.62%
CCn1c(C(O)c2cc(OC)ccc2OC)nc2ccccc21 (stereo not drawn) -4.76%
O=C(CSCc1c(Cl)cccc1Cl)NN1C(=O)c2ccccc2C1=O -1.68%
CC(=O)Nc1ccc(NC(=O)CSc2nnnn2-c2ccccc2F)cc1 6.46%
O=C(Nc1ccccc1)c1ccco1 -3.1%
O=C(NCCc1ccccc1)C1CC1 -14.5%
CC(=O)N(CCCN(C)C)c1nc2ccc(C)cc2s1 1.73%
O=C(NC1CCCCC1)c1ccc2c(=O)n(CC3CCCO3)c(=O)[nH]c2c1 (stereo not drawn) -16.1%
COc1ccc(CCNC(=O)c2ccccc2OCc2ccccc2)cc1 23%
Cc1nnc(SCC(=O)NNC(=O)c2ccc(Cl)cc2)n1CC1CCCO1 (stereo not drawn) 15%
O=C(CN1CCN(c2ccc(F)cc2)CC1)Nc1ccccc1 -3.12%
O=C(Nc1ccnc(-c2ccncc2)n1)c1cccs1 7.51%
CCCCCc1ccc(-c2cn(Cc3ccc4ccccc4c3)nn2)cc1 -1.78%
O=C(Nc1ccccc1Cl)Nn1cnnc1 -16.9%
COc1ccnc2c1c(=O)n(Cc1cccc(F)c1)c(=O)n2C -8.83%
COc1cccc(CN(C)CC(O)COC(c2ccccc2)c2ccccc2C)c1 (stereo not drawn) 17.3%

Potency, active:
CC(C)(C)Nc1nc(-c2ccccn2)nc2ccccc12 1.41 µM
CC(C)Oc1ccc(CCc2n[nH]c(=S)n2Cc2ccccc2)cc1 3.16 µM
CC(=O)c1ccc(Oc2cc(C)nc(-n3nc(C)cc3C)n2)cc1 14.1 µM
CCN(CC)CC(=O)Nc1sc2c(c1C(=O)c1ccccc1C)CCC2 7.08 µM
CCCCn1c(SCC(=O)NCC2CCCO2)nc2ccc(N3CCOCC3)cc2c1=O (stereo not drawn) 2.51 µM
O=[N+]([O-])/C=C/c1ccc2c(ccn2Cc2ccccc2)c1 12.6 µM
CN1c2ccccc2-c2nc3ccccc3n2C1c1ccco1 (stereo not drawn) 14.1 µM
Cc1ccc(/C=N\n2c(-c3ccccc3)n[nH]c2=S)s1 3.98 µM
CCn1c(NC(=O)c2nn(C)cc2Br)nc2ccccc21 2.51 µM
O=C(/C=C/c1ccc(Cl)cc1Cl)c1cccnc1 2.82 µM
